Read-out in assay [1]: Urokinase-type plasminogen activator receptor (uPAR), PLAUR (gene 5329)
Put plainly: BSK_4H_uPAR: BioMAP Diversity Plus: 4H Assay for Urokinase-type plasminogen activator receptor (uPAR) Biomarker Activity (AID 2283030). The settings on record: primary human endothelial cells (HUVEC); actives raise or lower the signal. A digest of the protocol: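 Primary human umbilical vein endothelial cells were exposed to chemical for 24 h before cell-surface uPAR was quantified by ELISA. Activity was fitted bidirectionally against the DMSO negative control baseline.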

Read-out in assay [2]: Vascular cell adhesion molecule 1 (VCAM1), VCAM1 (gene 7412)
Put plainly: BSK_4H_VCAM1: BioMAP Diversity Plus: 4H Assay for Vascular cell adhesion molecule 1 (VCAM1) Biomarker Activity (AID 2283033).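 On outcome: cell-surface VCAM-1 protein measured by ELISA.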 The settings on record: primary human endothelial cells (HUVEC); actives raise or lower the signal. The method, boiled down:
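HUVEC, 24 h post-dose; VCAM-1 by ELISA. Bidirectional curve fit vs DMSO baseline. Parallel SRB total-protein stain (0.1% SRB after 10% TCA fixation, 560 nm) for cytotoxicity.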

Read-out in assay [3]: Interferon-gamma inducible Protein 10 (IP10), CXCL10 (gene 3627)
Kind of assay: BSK_BE3C_IP10: BioMAP Diversity Plus: BE3C Assay for Interferon-gamma inducible Protein 10 (IP10) Biomarker Activity (AID 2283034). The settings on record: primary human bronchial epithelial cells; actives raise or lower the signal. The method, boiled down:
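ELISA readout of IP-10 in BE3C system: primary human bronchial epithelial cells, 24 h post-dosing; bidirectional curve fit vs DMSO baseline.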

Read-out in assay [4]: Transforming growth factor beta 1 (TGFb1), TGFB1 (gene 7040)
Kind of assay: BSK_BE3C_TGFb1: BioMAP Diversity Plus: BE3C Assay for Transforming growth factor beta 1 (TGFb1) Biomarker Activity (AID 2283036;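 on outcome: TGF-b1 protein level measured by ELISA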). The note with it: primary human bronchial epithelial cells; actives raise or lower the signal. The method, boiled down: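 Read-out: ELISA for TGF-b1 in primary human bronchial epithelial cultures, 24 h post-dose. Bidirectional curve fitting vs DMSO control; gain or loss of signal both scored.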

Read-out in assay [5]: Plasminogen activator inhibitor-1 (PAI1), SERPINE1 (gene 5054)
Kind of assay: BSK_BE3C_PAI1: BioMAP Diversity Plus: BE3C Assay for Plasminogen activator inhibitor-1 (PAI1) Biomarker Activity (AID 2283037). The settings on record: primary human bronchial epithelial cells; actives raise or lower the signal. The method, boiled down:
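ELISA read-out of PAI-1 from human bronchial epithelial primary cells, 24 h post-dosing; bidirectional curve fit vs DMSO baseline, gain or loss of signal scored.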

Read-out in assay [6]: urokinase plasminogen activator (uPA), PLAU (gene 5328)
Kind of assay: BSK_BE3C_uPA: BioMAP Diversity Plus: BE3C Assay for urokinase plasminogen activator (uPA) Biomarker Activity (AID 2283038).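 On outcome: uPA protein level quantified by ELISA in cell cultures; uPA read one day after compound addition.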 The settings on record: primary human bronchial epithelial cells; actives raise or lower the signal. The method, boiled down: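 Human primary bronchial epithelial cells were exposed to chemical for 24 h, then uPA levels were measured by ELISA. Responses were fitted bidirectionally against DMSO as negative control and baseline. Parallel SRB staining of total protein gauged overt cytotoxicity.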

Read-out in assay [7]: Urokinase-type plasminogen activator receptor (uPAR), PLAUR (gene 5329)
Kind of assay: BSK_BE3C_uPAR: BioMAP Diversity Plus: BE3C Assay for Urokinase-type plasminogen activator receptor (uPAR) Biomarker Activity (AID 2283039).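 On outcome: cells exposed to compound for one day before measurement.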 The settings on record: primary human bronchial epithelial cells; actives raise or lower the signal. A digest of the protocol:
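ELISA readout of uPAR on human lung primary bronchial epithelial cells, 24 h post-dosing. Bidirectional curve fit relative to DMSO vehicle baseline; gain or loss of signal both scored.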

Read-out in assay [8]: Interleukin-6 (IL6), IL6 (gene 3569)
Kind of assay: BSK_CASM3C_IL6: BioMAP Diversity Plus: CASM3C Assay for Interleukin-6 (IL6) Biomarker Activity for (AID 2283040). The settings on record: primary human coronary artery smooth muscle cells; actives raise or lower the signal.

Read-out in assay [9]: Tissue plasminogen activator (tPA), PLAT (gene 5327)
Kind of assay: BSK_BE3C_tPA: BioMAP Diversity Plus: BE3C Assay for Tissue plasminogen activator (tPA) Biomarker Activity (AID 2283041).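 On outcome: tPA level quantified by ELISA one day after compound addition.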 The note with it: primary human bronchial epithelial cells; actives raise or lower the signal. The method, boiled down:
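ELISA read-out of tPA on human primary bronchial epithelial cells, 24 h post-dosing; bidirectional fit vs DMSO negative control/baseline.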

Read-out in assay [10]: Interleukin-8 (IL8), CXCL8 (gene 3576)
Kind of assay: BSK_CASM3C_IL8: BioMAP Diversity Plus: CASM3C Assay for Interleukin-8 (IL8) Biomarker Activity (AID 2283042).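 Further: IL-8 protein level quantified by ELISA.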 The note with it: primary human coronary artery smooth muscle cells; actives raise or lower the signal.

Read-out in assay [11]: Human Leukocyte Antigen - DR isotype (HLADR), HLA-DRA (gene 3122)
Kind of assay: BSK_CASM3C_HLADR: BioMAP Diversity Plus: CASM3C Assay for Human Leukocyte Antigen - DR isotype (HLADR) Biomarker Activity (AID 2283043).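 Further: cell-surface HLA-DR protein level quantified by ELISA.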 The settings on record: primary human coronary artery smooth muscle cells; actives raise or lower the signal.

Read-out in assay [12]: Macrophage colony-stimulating factor (MCSF), CSF1 (gene 1435)
Put plainly: BSK_CASM3C_MCSF: BioMAP Diversity Plus: CASM3C Assay for Macrophage colony-stimulating factor (MCSF) Biomarker Activity (AID 2283044).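 Further: M-CSF protein amount quantified by ELISA after 24 h exposure.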 The settings on record: primary human coronary artery smooth muscle cells; actives raise or lower the signal.

Read-out in assay [13]: Low-density lipoprotein receptor (LDLR), LDLR (gene 3949)
Kind of assay: BSK_CASM3C_LDLR: BioMAP Diversity Plus: CASM3C Assay for Low-density lipoprotein receptor (LDLR) Biomarker Activity (AID 2283045).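 Further: LDLR protein level on the cell surface quantified by ELISA.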 The note with it: primary human coronary artery smooth muscle cells; actives raise or lower the signal.

Read-out in assay [14]: Monocyte Chemoattractant Protein-1 (MCP1), CCL2 (gene 6347)
Put plainly: BSK_CASM3C_MCP1: BioMAP Diversity Plus: CASM3C Assay for Monocyte Chemoattractant Protein-1 (MCP1) Biomarker Activity (AID 2283046).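 Further: MCP-1 level quantified by ELISA 24 h after dosing.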 The settings on record: primary human coronary artery smooth muscle cells; actives raise or lower the signal.

A short description of assay [15]: BSK_CASM3C_Proliferation: Cell Proliferation Assessment in the BioMAP Diversity Plus: CASM3C Assay (AID 2283047).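 Further: sulforhodamine B total protein stain as relative cell number at 560 nm; sub-confluent cells exposed 48 h before staining; fitted both ways against DMSO so gain or loss of cell number.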 The note with it: primary human coronary artery smooth muscle cells.
Read-out in assay [16]: Monokine induced gamma interferon (MIG), CXCL9 (gene 4283)
Kind of assay: BSK_CASM3C_MIG: BioMAP Diversity Plus: CASM3C Assay for Monokine induced gamma interferon (MIG) Biomarker Activity (AID 2283048). The note with it: primary human coronary artery smooth muscle cells; actives raise or lower the signal.

Read-out in assay [17]: serum amyloid A (SAA), SAA1 (gene 6288)
Put plainly: BSK_CASM3C_SAA: BioMAP Diversity Plus: CASM3C Assay for serum amyloid A (SAA) Biomarker Activity (AID 2283049).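 Further: SAA protein level quantified by ELISA.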 The note with it: primary human coronary artery smooth muscle cells; actives raise or lower the signal.

Read-out in assay [18]: Monokine induced gamma interferon (MIG), CXCL9 (gene 4283)
Kind of assay: BSK_BE3C_MIG: BioMAP Diversity Plus: BE3C Assay for Monokine induced gamma interferon (MIG) Biomarker Activity (AID 2283035).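 On outcome: MIG protein measured by ELISA in BE3C cultures after 24 h of dosing.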 The note with it: primary human bronchial epithelial cells; actives raise or lower the signal. A digest of the protocol:
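hu bronchial epithelial 1° cells, 24 h cpd; MIG by ELISA; bidirectional fit, DMSO = baseline.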

Here are results for 7 compounds from PubChem BioAssay (EPA / NIEHS).

The source holds several records for some structures; these can differ, active in one and inactive in another. Active and inactive are the calls of the source. How the source made its calls: active means hit-call score of the fitted dose curve at least 0.9, where 1 is the maximum; inactive means score below 0.9.

What is called AC50 is the midpoint of the concentration-response curve, whichever way the signal moves. Regarding `CCCCOC(=O)c1ccccc1C(=O)OCCCC`, the outcome in assay [1], in assay [2], in [3], in assay [4], in assay [5] and in assay [6] was inactive. The outcome in assay [7], in assay [8], in assay [9], in assay [10], in assay [11] and in assay [12] was inactive. Further, the result in assay [13], in assay [14], in assay [15], in [16] and in assay [17] was inactive. Also, the results for the AC50 in assay [12] and in assay [15] were 0.767 µM (active) and 34.9 µM (active), respectively.

In the case of `CC(Oc1ccc(Cl)cc1Cl)C(=O)O` (centres undefined), the outcome in assay [1], in assay [2], in [3], in [4], in [5] and in [6] was inactive. Moreover, the outcome in assay [7], in [8], in assay [9], in [10], in [11] and in assay [12] was inactive. Besides, the result in [13], in assay [14], in assay [15], in assay [16] and in [17] was inactive.

For the compound `COC(=O)N(OC)c1ccccc1COc1ccn(-c2ccc(Cl)cc2)n1`, the half-maximal activity concentration (AC50) in assay [1] is 20 µM (active); in [3] it was 8.98 µM (active); in assay [5] it was 5.65 µM (active); in [10], 15.8 µM (active); in [15], 6.45 µM (active). Besides, the result in assay [2], in assay [4], in assay [6], in [7], in assay [8] and in assay [9] was inactive. The result in [11], in [12], in [13], in [14], in assay [16] and in assay [17] was inactive.

In the case of `CCCCC(CC)COC(=O)c1ccccc1C(=O)OCC(CC)CCCC` (centres undefined), the outcome in assay [1], in assay [2], in assay [3], in assay [18], in [4] and in assay [5] was inactive. The result in assay [6], in assay [7], in assay [9], in [10], in assay [11] and in assay [12] was inactive. Besides, the result in assay [13], in assay [14], in assay [15], in [16] and in assay [17] was inactive. In addition, the AC50 in assay [8] is 7.31 µM (active).

Take `C=CCC1=C(C)[C@@H](OC(=O)[C@@H]2[C@@H](C=C(C)C)C2(C)C)CC1=O`: the result in assay [1], in assay [2], in assay [18], in assay [4], in assay [7] and in assay [8] was inactive. For the same compound, the result in assay [9], in assay [10], in assay [11], in [12], in assay [14] and in [15] was inactive. Moreover, the outcome in assay [16] and in [17] was inactive. The half-maximal activity concentration (AC50) in assay [3] is 30.6 µM (active); in assay [5], 29.5 µM (active); in [6], 26.7 µM (active); in assay [13] it was 20 µM (active).

As for `CC1COC(Cn2cncn2)(c2ccc(Oc3ccc(Cl)cc3)cc2Cl)O1` (centres undefined), the half-maximal activity concentration (AC50) was 24.3 µM (active) in assay [1]; 32.2 µM (active) in assay [2]; 31.7 µM (active) in assay [3]; 20 µM (active) in [5]; 20 µM (active) in [6]; 30.3 µM (active) in assay [7]. Moreover, the AC50 in assay [9] is 27.4 µM (active); in assay [15], 27.8 µM (active). Besides, the result in assay [4], in assay [8], in assay [10], in assay [11], in assay [12] and in assay [13] was inactive. Besides, the result in assay [14], in [16] and in assay [17] was inactive.

Regarding `Fc1ccc(Oc2ccnc3cc(Cl)cc(Cl)c23)cc1`, the concentration at half-maximal activity (AC50) is 32.1 µM (active) in [1]; 30.1 µM (active) in [2]; 28.7 µM (active) in [3]; 34.3 µM (active) in assay [18]; 32.9 µM (active) in [4]; 30.3 µM (active) in assay [5]. Moreover, the half-maximal activity concentration (AC50) in assay [6] was 36.5 µM (active); in assay [7] it was 34.2 µM (active); in assay [8], 11.4 µM (active); in [9], 31.9 µM (active); in [14], 30.6 µM (active); in assay [15], 24.4 µM (active). The result in assay [10], in [11], in assay [12], in [13], in [16] and in assay [17] was inactive.
